Reference: PubChem BioAssay AID1159580 (chemical genetic matrix, 2015)
In all, about 5,500 compounds went through this assay and about 2,000 (36%) were called active. Not shown: some 18% with an inconclusive outcome. The list shows a part of the results. Values without a mark were called inactive. Cut-off read from the data, not from the text of the source: active = normalized growth mostly below about 0.91 (no sharp cut-off); inconclusive = no clear call, values can overlap the other calls; inactive = mostly above about 0.92.

Assay: chemical genetic growth profiling, strain panel (AID 1159580);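 note: tested at 20 µM; growth read once vehicle control cultures reached saturation at 30 °C; 1 = growth at the plate median or of vehicle wells; lower values mean less growth of the strain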
Conditions: S. cerevisiae deletion strains, growth OD
[1] = locus YAR019C, strain CDC15, hits give low values
[2] = locus YBL105C, strain PKC1, hits give low values
[3] = locus YBR135W, strain CKS1, hits give low values
[4] = locus YBR136W, strain MEC1, hits give low values
[5] = locus YBR160W, strain CDC28, hits give low values
[6] = locus YDL017W, strain CDC7, hits give low values
[7] = locus YDL028C, strain MPS1, hits give low values
[8] = locus YDL101C, strain DUN1, hits give low values
[9] = locus YDL108W, strain KIN28, hits give low values
[10] = locus YDL132W, strain cdc53, hits give low values
[11] = locus YDL214C, strain PRR2, hits give low values
[12] = locus YDR052C, strain DBF4, hits give low values
[13] = locus YDR054C, strain cdc34, hits give low values
[14] = locus YDR226W, strain ADK1, hits give low values
[15] = locus YDR477W, strain SNF1, hits give low values
[16] = locus YER123W, strain YCK3, hits give low values
[17] = locus YER133W, strain GLC7, hits give low values
[18] = locus YFL009W, strain cdc4, hits give low values
[19] = locus YFL029C, strain CAK1, hits give low values
[20] = locus YFR003C, strain YPI1, hits give low values
[21] = locus YFR019W, strain FAB1, hits give low values
[22] = locus YFR028C, strain CDC14, hits give low values
[23] = locus YGR040W, strain KSS1, hits give low values
[24] = locus YGR052W, strain FMP48, hits give low values
[25] = locus YGR092W, strain DBF2, hits give low values
[26] = locus YHR030C, strain SLT2, hits give low values
[27] = locus YHR079C, strain IRE1, hits give low values
[28] = locus YHR082C, strain KSP1, hits give low values
[29] = locus YHR205W, strain SCH9, hits give low values
[30] = locus YIL147C, strain SLN1, hits give low values
[31] = locus YJL095W, strain BCK1, hits give low values
[32] = locus YJL128C, strain PBS2, hits give low values
[33] = locus YJL157C, strain FAR1, hits give low values
[34] = locus YJR016C, strain ILV3, hits give low values
[35] = locus YJR066W, strain TOR1 (second series), hits give low values
[36] = locus YJR066W, strain TOR1, hits give low values
[37] = locus YKL048C, strain ELM1, hits give low values
[38] = locus YKL067W, strain YNK1, hits give low values
[39] = locus YKL101W, strain HSL1, hits give low values
[40] = locus YKL193C, strain SDS22, hits give low values
[41] = locus YKL203C, strain TOR2, hits give low values
[42] = locus YLR113W, strain HOG1, hits give low values
[43] = locus YLR133W, strain CKI1, hits give low values
[44] = locus YLR403W, strain SFP1, hits give low values
[45] = locus YML070W, strain DAK1, hits give low values
[46] = locus YMR001C, strain CDC5, hits give low values
[47] = locus YMR205C, strain PFK2 (second series), hits give low values
[48] = locus YMR277W, strain FCP1, hits give low values
[49] = locus YNL006W, strain LST8, hits give low values
[50] = locus YNL020C, strain ARK1, hits give low values
[51] = locus YNL161W, strain CBK1, hits give low values
[52] = locus YNL183C, strain NPR1, hits give low values
[53] = locus YNL207W, strain RIO2, hits give low values
[54] = locus YNL222W, strain SSU72, hits give low values
[55] = locus YNL307C, strain MCK1 (second series), hits give low values
[56] = locus YOL078W, strain AVO1, hits give low values
[57] = locus YOL136C, strain PFK27, hits give low values
[58] = locus YOR061W, strain CKA2, hits give low values
[59] = locus YOR119C, strain RIO1, hits give low values
[60] = locus YOR231W, strain MKK1, hits give low values
[61] = locus YOR329C, strain SCD5, hits give low values
[62] = locus YPL031C, strain PHO85, hits give low values
[63] = locus YPL153C, strain RAD53, hits give low values
[64] = locus YPL204W, strain HRR25, hits give low values
[65] = locus YPL209C, strain IPL1, hits give low values
[66] = locus YPL256C, strain CLN2, hits give low values
[67] = locus YPR025C, strain CCL1, hits give low values
[68] = locus YPR106W, strain ISR1, hits give low values
[69] = locus YPR111W, strain DBF20, hits give low values
[70] = strain NNK1, hits give low values
[71] = strain TSCII, hits give low values

With `O=C1c2ccccc2O[C@@H](c2ccccc2)[C@@H]1NCc1ccccc1` as the compound, how does the normalized growth [1] read?
Its normalized growth is 0.915.

And the normalized growth [2]?
The normalized growth was 0.916.

And the normalized growth [3]?
Its normalized growth is 0.922.

What about the normalized growth [4] of the same compound?
The normalized growth was 0.921.

What about the normalized growth [5] of the same compound?
Its normalized growth is 0.922.

What about the normalized growth [6] of the same compound?
Its normalized growth is 0.915.

What about the normalized growth [7] of the same compound?
Its normalized growth is 0.919.

And the normalized growth [8]?
The normalized growth was 0.905 (active).

And the normalized growth [9]?
The normalized growth was 0.929.

What about the normalized growth [10] of the same compound?
Its normalized growth is 0.893 (active).

And the normalized growth [11]?
The normalized growth was 0.867.

What about the normalized growth [12] of the same compound?
The normalized growth was 0.914.

And the normalized growth [13]?
The normalized growth was 0.879.

And the normalized growth [14]?
Its normalized growth is 0.896 (active).

And the normalized growth [15]?
Its normalized growth is 0.853.

And the normalized growth [16]?
The normalized growth was 0.836.

What about the normalized growth [17] of the same compound?
The normalized growth was 0.836.

And the normalized growth [18]?
The normalized growth was 0.894.

What about the normalized growth [19] of the same compound?
The normalized growth was 0.909.

And the normalized growth [20]?
Its normalized growth is 0.916.

What about the normalized growth [21] of the same compound?
The normalized growth was 0.894.

And the normalized growth [22]?
Its normalized growth is 0.891 (active).

What about the normalized growth [23] of the same compound?
The normalized growth was 0.85.

What about the normalized growth [24] of the same compound?
Its normalized growth is 0.856.

And the normalized growth [25]?
Its normalized growth is 0.844.

And the normalized growth [26]?
The normalized growth was 0.677 (active).

And the normalized growth [27]?
The normalized growth was 0.839.

And the normalized growth [28]?
Its normalized growth is 0.906.

What about the normalized growth [29] of the same compound?
Its normalized growth is 0.905.

What about the normalized growth [30] of the same compound?
The normalized growth was 0.915.

What about the normalized growth [31] of the same compound?
Its normalized growth is 0.751.

And the normalized growth [32]?
Its normalized growth is 0.874.

What about the normalized growth [33] of the same compound?
The normalized growth was 0.835.

What about the normalized growth [34] of the same compound?
Its normalized growth is 0.906.

And the normalized growth [35]?
Its normalized growth is 0.76.

What about the normalized growth [36] of the same compound?
The normalized growth was 0.864.

What about the normalized growth [37] of the same compound?
The normalized growth was 0.897.

And the normalized growth [38]?
Its normalized growth is 0.89.

What about the normalized growth [39] of the same compound?
The normalized growth was 0.899.

And the normalized growth [40]?
Its normalized growth is 0.905.

And the normalized growth [41]?
The normalized growth was 0.918.

What about the normalized growth [42] of the same compound?
Its normalized growth is 0.739 (active).

What about the normalized growth [43] of the same compound?
The normalized growth was 0.89.

And the normalized growth [44]?
The normalized growth was 0.834.

And the normalized growth [45]?
The normalized growth was 0.85.

What about the normalized growth [46] of the same compound?
The normalized growth was 0.899.

What about the normalized growth [47] of the same compound?
Its normalized growth is 0.863.

And the normalized growth [48]?
The normalized growth was 0.904.

What about the normalized growth [49] of the same compound?
The normalized growth was 0.915.

What about the normalized growth [50] of the same compound?
The normalized growth was 0.88.

And the normalized growth [51]?
Its normalized growth is 0.903.

What about the normalized growth [52] of the same compound?
Its normalized growth is 0.92.

What about the normalized growth [53] of the same compound?
The normalized growth was 0.89.

And the normalized growth [54]?
The normalized growth was 0.923.

And the normalized growth [55]?
The normalized growth was 0.895.

And the normalized growth [56]?
The normalized growth was 0.903.

What about the normalized growth [57] of the same compound?
Its normalized growth is 0.863.

What about the normalized growth [58] of the same compound?
The normalized growth was 0.849.

And the normalized growth [59]?
Its normalized growth is 0.89.

What about the normalized growth [60] of the same compound?
Its normalized growth is 0.887.

And the normalized growth [61]?
Its normalized growth is 0.911.

And the normalized growth [62]?
The normalized growth was 0.841.

What about the normalized growth [63] of the same compound?
Its normalized growth is 0.846.

And the normalized growth [64]?
Its normalized growth is 0.825.

And the normalized growth [65]?
Its normalized growth is 0.918.

What about the normalized growth [66] of the same compound?
Its normalized growth is 0.846 (active).

And the normalized growth [67]?
The normalized growth was 0.922.

And the normalized growth [68]?
The normalized growth was 0.909.

What about the normalized growth [69] of the same compound?
The normalized growth was 0.911.

And the normalized growth [70]?
Its normalized growth is 0.891.

What about the normalized growth [71] of the same compound?
Its normalized growth is 0.885.

What does the source list for `O=C1c2ccccc2O[C@@H](c2ccccc2)[C@@H]1NC1CCCCC1`?
normalized growth [1]: 0.904; normalized growth [2]: 0.909; normalized growth [3]: 0.914; normalized growth [4]: 0.916; normalized growth [5]: 0.927; normalized growth [6]: 0.914; normalized growth [7]: 0.913; normalized growth [8]: 0.898 (active); normalized growth [9]: 0.924; normalized growth [10]: 0.887 (active); normalized growth [11]: 0.883; normalized growth [12]: 0.907 (active); normalized growth [13]: 0.872 (active); normalized growth [14]: 0.898; normalized growth [15]: 0.87; normalized growth [16]: 0.843; normalized growth [17]: 0.841; normalized growth [18]: 0.884 (active); normalized growth [19]: 0.91; normalized growth [20]: 0.915; normalized growth [21]: 0.889; normalized growth [22]: 0.888 (active); normalized growth [23]: 0.866; normalized growth [24]: 0.885; normalized growth [25]: 0.871; normalized growth [26]: 0.697 (active); normalized growth [27]: 0.852; normalized growth [28]: 0.933; normalized growth [29]: 0.898; normalized growth [30]: 0.909; normalized growth [31]: 0.792; normalized growth [32]: 0.872; normalized growth [33]: 0.849; normalized growth [34]: 0.898 (active); normalized growth [35]: 0.771; normalized growth [36]: 0.888; normalized growth [37]: 0.901; normalized growth [38]: 0.903; normalized growth [39]: 0.906; normalized growth [40]: 0.902; normalized growth [41]: 0.922; normalized growth [42]: 0.747 (active); normalized growth [43]: 0.897; normalized growth [44]: 0.849; normalized growth [45]: 0.871; normalized growth [46]: 0.901; normalized growth [47]: 0.878; normalized growth [48]: 0.905; normalized growth [49]: 0.906 (active); normalized growth [50]: 0.901; normalized growth [51]: 0.9; normalized growth [52]: 0.941; normalized growth [53]: 0.898; normalized growth [54]: 0.919; normalized growth [55]: 0.904; normalized growth [56]: 0.9; normalized growth [57]: 0.887; normalized growth [58]: 0.867; normalized growth [59]: 0.945; normalized growth [60]: 0.874; normalized growth [61]: 0.909; normalized growth [62]: 0.867; normalized growth [63]: 0.864; normalized growth [64]: 0.843; normalized growth [65]: 0.917; normalized growth [66]: 0.858; normalized growth [67]: 0.914; normalized growth [68]: 0.91; normalized growth [69]: 0.92; normalized growth [70]: 0.905; normalized growth [71]: 0.881
